From PubChem BioAssay (Tox21)
Records with an inconclusive call do not appear. Activity calls are given as the source filed them. Calls follow the shape of the dose curve; as a rule, active = well fitted cell-killing curve with a large enough effect in the repeat runs; inconclusive = weak or mixed curves; inactive = flat fitted curve, though single readings scatter.

Assay: qHTS assay to identify small molecule antagonists of the estrogen receptor beta (ER-beta) signaling pathway - cell viability counter screen (AID 1259382); also: nearly all actives have a fitted effect of over 55% in size
Conditions: ER-beta-UAS-bla HEK293T viability, CellTiter-Glo luminescence, 16 h; series mostly up to 92.4 µM; activity change, negative = cytotoxicity: at the top concentration
From the text: U.S. Tox21 Program National Center for Advancing Translational Sciences [NCATS] NIH Chemical Genomics Center [NCGC] U.S. Environmental Protection Agency [EPA] National Institutes of Environmental Health Sciences [NIEHS] National Toxicology Program [NTP] U.S. Food and Drug Administration [FDA] Tox21 Assay Overview: Estrogen receptor (ER), a nuclear hormone receptor, plays an important role in development, metabolic homeostasis and reproduction. Two subtypes of ER, ER-alpha and ER-beta, have similar expression patterns with some uniqueness in both types. Endocrine disrupting chemicals (EDCs) and their interactions with steroid hormone receptors like ER causes disruption of normal endocrine function. To identify the compounds that inhibit ER signaling, an ER-beta-UAS-bla GripTite cell line (Life Technologies, Madison, WI, USA) containing a beta-lactamase reporter gene under the control of an UAS response element was used to screen Tox21 10K compound library. The cytotoxicity of the Tox21 compound library against the ER-beta-bla cell line was tested in parallel by measuring the cell viability using CellTiter-Glo assay in the same wells.
Tox21 Assay Protocol Summary: ER-beta-UAS-bla HEK293T cells were dispensed at 2,000 cells/4 uL of assay medium containing 2% charcoal stripped FBS per well into black wall/clear-bottom 1536-well plates using a Multidrop Combi (ThermoFisher Scientific, Waltham, MA) dispenser. After the assay plates were incubated at a 37C and 5% CO2 for 6 hr, 23 nL of compounds dissolved in DMSO, positive controls or DMSO only was transferred to the assay plate by a Pintool station (Kalypsys, San Diego, CA), followed by addition of 1 uL (1nM as final concentration) of 17-beta-estradiol (E2) in assay medium using a Flying Reagent Dispenser (FRD, Aurora Discovery, San Diego, CA). The plates were incubated at 37C and 5% CO2 for 16 hr. Then 1 uL of LiveBLAzer B/G FRET substrate was added using a Flying Reagent Dispenser, the plates were incubated at room temperature for 2 hours, and fluorescence intensity was measured by an Envision plate reader (PerkinElmer, Shelton, CT). For cell viability readout that measures cytotoxicity, 4 uL/well of CellTiter-Glo reagent was added into the assay plates using a FRD. After 30 min incubation at room temperature, the luminescence intensity in the plates was measured using a ViewLux (PerkinElmer) plate reader.
% is scaled to controls: 0 for no effect and ±100 for the full control effect; potency is read from the fitted curve at half-maximal effect.

Structure (SMILES)	activity change, negative = cytotoxicity	Potency
CCCCN(CCO)CCO	6.76% (inactive)	–
CCCC(C)C(=O)O (stereo not given)	–	37 µM (active)
COc1cccc(OC)c1	-0.569% (inactive)	–
FC(F)(F)C(F)(F)C(F)(F)C(F)(F)C(F)(F)C(F)(F)C(F)(F)C(F)(F)C(F)(F)C(F)(F)F	-4.55% [at 8.39 µM] (inactive)	–
N#CCN(CC#N)CCN(CC#N)CC#N	12.6% (inactive)	–
C#CC(C)(O)CC(C)C (stereo not given)	3.12% (inactive)	–
NC(CS)C(=O)O (stereo not given)	6.09% [at 42.5 µM] (inactive)	–
COc1nc(C)nc(N)n1	0.542% (inactive)	–
Nc1nc2c(ncn2CCC(CO)CO)c(=O)[nH]1	8.53% [at 42.5 µM] (inactive)	–
CC(C)CCCC(C)NCCC(C)C (stereo not given)	2.38% [at 42.5 µM] (inactive)	–
NC(=S)Nc1cccc2ccccc12	8.83% [at 8.39 µM] (inactive)	–
CC(C)CCOC(=O)CC(C)C	11% (inactive)	–
C[C@H](O)C(=O)Nc1c(I)c(C(=O)NC(CO)CO)c(I)c(C(=O)NC(CO)CO)c1I	-0.083% [at 42.5 µM] (inactive)	–
NCCN1CCNC1=O	0.8% (inactive)	–
C=C(C)C(=O)OCCCCCCCCCCCCCCCCCC	13.7% [at 19 µM] (inactive)	–
COc1cc(O)cc(O)c1	-0.114% [at 42.5 µM] (inactive)	–
c1ccc2cnncc2c1	-6.58% (inactive)	–
Cn1ccc2cc3c(cc21)CCN3C(=O)Nc1cccnc1	-14.8% [at 19 µM] (inactive)	–
C=C(C)C(=O)NCCCN(C)C	16.3% (inactive)	–
CC(C)(C)OC(=O)N1C[C@@H](F)C[C@H]1C(=O)O	-2.13% (inactive)	–

Structure (SMILES)	activity change, negative = cytotoxicity	Potency
CC(C)[C@H](N)C(=O)OCCOCn1cnc2c(=O)[nH]c(N)nc21	1.63% [at 42.5 µM] (inactive)	–
CCN(CC)S(=O)(=O)c1ccc(C(=O)O)cc1	0.0987% [at 42.5 µM] (inactive)	–
CC(C)=CCC/C(C)=C/C(=O)O	5.07% (inactive)	–
CCCCc1ccc(N)cc1	5.18% (inactive)	–
CC(C)(O)c1ccccc1	-8.72% (inactive)	–
CC(C)COC(=O)C(C)C	0.318% (inactive)	–
C1COCCO1	6.62% (inactive)	–
CC1=CC(=O)CCC1	7.61% (inactive)	–
CC(C)CCCC(C)CCCC(C)CCCCC(C)CCCC(C)CCCC(C)C (stereo not given)	0.408% [at 42.5 µM] (inactive)	–
C/C=C1\C(=O)C[C@H]2[C@@H]3CCC4=CC(=O)CC[C@]4(C)[C@H]3CC[C@]12C	-3.64% [at 42.5 µM] (inactive)	–
OC/C=C/c1ccccc1	0.869% (inactive)	–
CC1(C)OC(=O)Nc2ccc(Br)cc21	-0.981% [at 42.5 µM] (inactive)	–
CCCc1ccccc1O	-2.14% (inactive)	–
C#CC(O)C(CC)CCCC (stereo not given)	8.05% (inactive)	–
Cc1nc(-c2ccc(OCC(C)C)c(C#N)c2)sc1C(=O)O	-15.9% [at 42.5 µM] (inactive)	–
N#CCc1ccccc1[N+](=O)[O-]	-15.1% (inactive)	–
C=C(C)[C@H]1CC=C(C)CC1	12.4% (inactive)	–
CCCCC1CCCCC(=O)O1 (stereo not given)	3.41% (inactive)	–
C[C@H]1O[C@@H](n2cc(F)c(=O)[nH]c2=O)[C@H](O)[C@@H]1O	0.29% [at 42.5 µM] (inactive)	–
C=CC(=O)OCCCCCC	12.7% (inactive)	–
